High-throughput results (PubChem)
A selection: hits, their analogues and other compounds. The true share with any hit is near 9.4%.
AMA1 RON2 block: disrupts binding of P. falciparum AMA1 to RON2 | AlphaScreen AMA1-biotinylated RON2 peptide binding | hit rate 0.2% among 360,000 | Potency, µM (titrated, usually from 58.2 µM), inactives show at the highest dose activity change, negative = inhibition, actives largely listed as inhibitors;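 also: 0% = vehicle wells and -100% = peptide control; nearly all actives have a fitted effect of over 45% in size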
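AMA1 (3D7) with his tag at 25 nM final met compounds first, then biotinylated RON2 peptide at 25 nM; detection used donor plus acceptor beads, 10 µg/mL apiece, read by AlphaScreen after 30 min at room temperature.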
Pf growth 48h: P. falciparum growth inhibition at 48 hours (one generation). AID 504832. hit rate 5.9% among 310,000. Potency, µM (series often up to 28.7 µM), for inactives: at the top dose activity change, negative = inhibition, actives largely listed as inhibitors. P. falciparum luciferase growth in erythrocytes, 48 h; also: % is scaled to controls: 0 for no effect and ±100 for the full control effect
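Here the parasites carry a stable luciferase gene and grow inside erythrocytes in Albumax-based RPMI medium with compound for one erythrocytic cycle. Activity is scored as loss of luminescent signal.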
Pf growth 96h: inhibits malaria parasite growth, 96 h. P. falciparum luciferase reporter growth, 96 h. Potency, µM (titrated, usually from 28.7 µM), inactives show top-dose activity change, negative = inhibition, usual class: inhibitors. hit rate 6.9% among 320,000; also: % is scaled to controls: 0 for no effect and ±100 for the full control effect
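Delayed-death screen, second-generation endpoint: infected erythrocytes, 2% hematocrit, 0.05% parasitemia final; 96 hours at 37 C, 5% CO2; luciferase detection reagent; luminescence decrease equals reduced growth.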
SARS PLpro yeast: inhibitors of SARS-CoV papain-like protease in yeast; Potency, µM (top dose mostly 32.9 µM), for inactives: top-dose activity, positive = growth rescue, most hits filed as activators; S. cerevisiae expressing SARS-CoV PLpro, growth rescue; AID 485353; hit rate 0.19% among 330,000; calls by dose curve; also: 0% is about no effect; nearly all actives have a fitted effect of over 55% in size
* hit, by the source's call; ? = inconclusive; nt = not tested or not shown; [ ] = another dose, or the depositor's remark. Unless noted, calls follow the shape of the dose curve; as a rule, active = well fitted curve in the direction sought with a large enough effect; inconclusive = small, poorly fitted or top-dose-only effect, or another doubt; inactive = no such curve, though single readings can be large; an effect the other way counts as inactive or inconclusive. Potency is read from the fitted curve at half-maximal effect.

SMILES	AMA1 RON2 block	Pf growth 48h	Pf growth 96h	SARS PLpro yeast
Cc1ccc(-c2nc(CN3CCCCC3CCN3CCCC3=O)c(C)o2)o1 (centres undefined)	-16%	-8%	0%	0%
Cc1cc(N/N=C/c2cccc(Cl)c2)nc(-n2nc(C)cc2C)n1	18%	1.2µM*	?	1%
COc1cc(-c2cc(=O)c3ccccc3o2)ccc1O	-27%	54%	100%	-8%
CC(C)C(CO)N1CCN(Cc2ccccc2)CCC1=O (centres undefined)	-1%	2%	?	2%
O=C1NC2(CCCCCC2)N=C1c1ccc(F)cc1	5%	nt	nt	-13%
Cc1c(NC(=O)c2ccc3c(c2)OCO3)cccc1-c1nc2ncccc2o1	-5%	nt	?	-11%
COc1ccc(C)cc1S(=O)(=O)N(CC(=O)Nc1cc([N+](=O)[O-])ccc1C)c1ccc(C)c(C)c1	-5%	10µM*	?	9%
O=S(=O)(NCCCc1ccccc1)c1ccc(Cl)cc1	62%	6%	9.3µM*	-28%
Cc1cccn2c(CNCCCn3ncc4ccccc43)c(C(=O)N3CCCCC3)nc12	-3%	?	15µM*	1%
Clc1ccc(N2N=C(c3cccs3)CC2c2ccco2)cc1 (centres undefined)	183%	39%	2.6µM*	-5%
CN1c2ccccc2-c2nc3ccccc3n2C1c1cccs1 (centres undefined)	30%	8.3µM*	1.7µM*	-32%
CCN1CCN(Cc2ccc(NC(=O)c3ccc(C)c(NC(=O)N4CCNC4=O)c3)cc2C(F)(F)F)CC1	-10%	?	?	-8%
CCCCCCN1C[C@@H](O)[C@H](n2cc(-c3ccc(F)cc3)nn2)C[C@@H]1c1ccc(C)cc1	1%	nt	nt	nt
CN(C)c1ccc(NC(=O)CSc2nnc(-c3ccco3)c(-c3ccco3)n2)cc1	18µM*	-16%	?	-2%
CN1CCN(c2nc(-c3ccccn3)nc3ccccc23)CC1	4%	nt	5.9µM*	0%
O=C(NCC1CCCO1)c1cc2c([nH]c3ccccc32)c(-c2cccc(Cl)c2)n1 (centres undefined)	-9%	?	5.9µM*	-17%
CCOC(=O)C1CCN(C(=O)CCS(=O)(=O)Cc2ccccc2)CC1	7%	0%	13%	1%
OC1(c2ccc(Cl)c(Cl)c2)C[n+]2ccccc2N1Cc1ccccc1 (centres undefined)	9%	3.7µM*	?	0%
CCN(CC)S(=O)(=O)c1ccc2c(c1)c(=O)c(C(=O)N1CCN(c3ccccn3)CC1)cn2C	11%	-7%	0.52µM*	0%
O=C1C2C3C=CC(C3)C2C(=O)N1CCC(=O)N1CCc2ccccc21 (centres undefined)	-7%	8%	15%	10%
COc1cccc(CCC(=O)Nc2cccc(S(=O)(=O)N3CCCC3)c2)c1OC	10%	9.3µM*	8.3µM*	3%
CCN1CCCC1CNC(=O)C1CCN(Cc2nc(-c3cccc(Br)c3)oc2C)CC1 (centres undefined)	-21%	6.6µM*	?	-12%
CC(C(=O)Nc1cccc(Br)c1)c1ccc([N+](=O)[O-])cc1 (centres undefined)	-3%	10µM*	?	-67%
CCOC(=O)c1ccc(S(=O)(=O)N2CCC(C(=O)NCc3ccccc3OC)CC2)cc1	4%	?	8.3µM*	-2%
CN(CC(=O)Nc1cc(S(=O)(=O)N2CCCC2)ccc1Cl)Cc1ccc2c(c1)OCO2	-7%	8.3µM*	?	-10%
SMILES	AMA1 RON2 block	Pf growth 48h	Pf growth 96h	SARS PLpro yeast
Cc1cc(O)cc(C)c1Cl	-8%	15µM*	8.5µM*	nt
CCCOc1ccc(-c2nc(N3CCN(C)CC3)c3ccccc3n2)cc1	-13%	-1%	?	-3%
CCSc1ccc(C(=O)Nc2cccc(C)n2)cc1[N+](=O)[O-]	-1%	64%	2%	-1%
CCOC(=O)Cc1c[nH]c2ccc([N+](=O)[O-])cc12	25%	nt	nt	nt
CC(=O)N1c2ccccc2-c2nc3ccccc3n2C1C (centres undefined)	-16%	-2%	-12%	1%
C=CCc1cc(Cl)ccc1OCCNCCCOC	27%	-10%	13µM*	-32%
CCc1ccccc1NC(=S)N1CCN(c2ccccc2F)CC1	0%	0%	362%	?
CC(C)Cn1cnc2c1c(=O)n(CC(=O)Nc1ccc3c(c1)OCO3)c(=O)n2Cc1ccccc1	?	9.3µM*	10µM*	6%
COc1ccc2c(c1OC)CN1CCc3cc4c(cc3[C@@H]1[C@@H]2O)OCO4	-9%	?	9.3µM*	10%
CCOC(=O)c1cc(CC)sc1NC(=O)C(c1ccccc1)c1ccccc1	-16%	?	8.3µM*	1%
CC(=O)Nc1ccc(S(=O)(=O)N(C)c2ccc(OCC(=O)Nc3ccccc3C(C)=O)cc2)cc1	-6%	?	?	-1%
Cc1ccccc1C1c2[nH]c3ccccc3c2C[C@H]2C(=O)N(c3ccccc3C(=O)NCCCN3CCOCC3)C(=O)N12 (some centres undefined)	-10%	?	12µM*	?
O=C(CNC(=O)c1ccc(Br)cc1)N/N=C/c1ccc[nH]1	-13%[2.32 µM]	30%	9%	19%
CC1(C)N=C(N)N=C(N)N1c1ccc(F)cc1F	6%	?	9.3µM*	4%
Nc1nc2c(ncn2CCC(CO)CO)c(=O)[nH]1	nt	8%	-3%	nt
COc1ccc(C)cc1-n1c(SCC(=O)Nc2cc(C)on2)nc2sc(C)c(C)c2c1=O	9%	9.3µM*	33%	3%
COc1ccc(OCC(=O)OCC(=O)NC2CCCC2)cc1	-1%	nt	nt	-15%
Oc1cc(Cc2ccccc2)cnc1CN1CCOCC1	8%	2.9µM*	?	-3%
Cc1cc(NC(=O)CCC(=O)N(c2ccccc2)C(C)C(=O)NC2CCCC2)no1 (centres undefined)	1%	11%	23%	-1%
Cc1cc(N/N=C/c2ccccc2O)nc(-c2ccccc2O)n1	91%	?	26%	-70%
Cc1[nH]c2ccccc2c1/C=C/c1nc2ccccc2c(=O)n1CCO	-11%	9.3µM*	11%[1.15 µM]	-1%
Cc1ccc(S(=O)(=O)n2nccc2-c2c(-c3ccc(Cl)cc3)noc2C)cc1	-11%	0.66µM*	0.37µM*	1%
CCOC(=O)C1CCN(Cc2nc3ccccc3c(=O)n2-c2ccc(F)cc2)CC1	-20%	nt	?	7%
CN1C(C(=O)Nc2ccccn2)=C(O)c2sc(Cl)cc2S1(=O)=O	-5%	25%	4%	-7%
O=C(c1cc(Cl)cc(Cl)c1)N1CCN(c2cc(C(F)(F)F)nc3ccccc23)CC1	11%	3.7µM*	1.3µM*	0%
CN(CC(=O)Nc1ccccc1Cl)C(=O)CSc1nncs1	-11%	4%	1%	0%
CCOC(=O)Cn1nnc2c(sc3nc4c(c(-c5ccc(Cl)cc5)c32)CCC4)c1=O	-3%	?	?	?
Cc1cccc(NC(=O)c2ccc(NC(C)c3ccccc3)c([N+](=O)[O-])c2)n1 (centres undefined)	3%	9.3µM*	-2%	0%
Cc1cc(/C=N/NC(N)=S)c(O)c(/C=N/NC(N)=S)c1	-2%	0.47µM*	12µM*	1%
